# An excerpt weighted towards active compounds, which were near 28% of everything screened.
# CYP2C9 inh: human CYP2C9 inhibition. CYP2C9 Supersomes, luciferin-H conversion, luminescence. inhibition, % at 5 µM. 96,000 tested, 20% active;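 active = blocking of liver enzyme CYP2C9 beyond about 50% at 5 µM, limit read from the data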
# Plk1 PBD FP: inhibitors of human Plk1 polo box domain binding; P53350; Plk1 PBD phosphopeptide binding, fluorescence polarization; inhibition, %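 (tested at about 20 µM)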; 97,000 tested, 0.13% active; in the data active = inhibition above about 34%, passing the limit was not always enough
# Target sequence (P53350 whole entry, looked up, the tested form may be a part): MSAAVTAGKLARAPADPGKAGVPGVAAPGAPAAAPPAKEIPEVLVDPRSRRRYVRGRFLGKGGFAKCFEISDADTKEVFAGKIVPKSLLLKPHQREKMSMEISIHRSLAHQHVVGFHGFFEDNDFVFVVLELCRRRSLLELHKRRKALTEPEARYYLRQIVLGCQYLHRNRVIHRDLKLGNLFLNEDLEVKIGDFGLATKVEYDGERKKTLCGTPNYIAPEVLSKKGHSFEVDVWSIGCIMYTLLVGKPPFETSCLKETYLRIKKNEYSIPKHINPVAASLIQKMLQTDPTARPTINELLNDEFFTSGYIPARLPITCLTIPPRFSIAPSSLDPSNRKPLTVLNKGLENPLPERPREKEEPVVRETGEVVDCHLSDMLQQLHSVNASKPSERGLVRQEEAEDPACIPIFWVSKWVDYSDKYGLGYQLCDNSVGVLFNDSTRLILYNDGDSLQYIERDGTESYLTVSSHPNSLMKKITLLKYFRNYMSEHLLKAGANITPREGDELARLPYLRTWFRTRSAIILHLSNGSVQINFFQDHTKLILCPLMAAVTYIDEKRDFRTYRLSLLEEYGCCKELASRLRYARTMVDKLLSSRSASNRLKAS
# CYP2C19 activ: cytochrome P450 2C19 (human) activation; 96,000 tested, under 10 active; AID 1025; recombinant CYP2C19, luciferin-H EGE luminescence; stronger effect = higher value; 0 = fully inhibited enzyme, 1 = untreated enzyme; activation factor at 5 µM; P33261;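 active = activation factor of at least 2 at 5 µM in the primary screen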;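 also: 0 = wells with 2.5 mM tranylcypromine and 1 = vehicle-only wells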
# CYP2C9 activ: activators of human CYP2C9; P11712; recombinant CYP2C9, luciferin-H conversion, luminescence; stronger effect = higher value; factor 1 = untreated enzyme, 0 = blocked; activation factor at 5 µM; 96,000 tested, 1.4% active; AID 1024;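 active = activation factor of 2 or more for CYP2C9 at a 5 µM dose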;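 also: 0 = sulfaphenazole-blocked wells and 1 = vehicle-only wells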
# CYP2C19 inh: human CYP2C19 inhibition; CYP2C19 Supersomes, luciferin-H EGE luminescence, 30 min; P33261; 96,000 tested, 21% active; inhibition, % at 5 µM; AID 778;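 active = CYP2C19 inhibition above a set limit at 5 µM in the primary screen, cut at about 50% in these data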;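 also: plate controls were negative control wells for no effect and 2.5 mM tranylcypromine positive control for full effect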
# PLK1 inh: blocks human PLK1 kinase activity; P53350; recombinant PLK1 kinase, TR-FRET peptide phosphorylation; inhibition, % at 10 µM; 97,000 tested, 0.53% active; AID 619;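 active = inhibition of 50% or more in the single-concentration screen; inactive = inhibition below 50%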;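 also: 0% = DMSO max control and 100% = H-89 dihydrochloride min control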
# Active calls of the source: *; · = not tested or not shown.
SMILES,CYP2C9 inh,Plk1 PBD FP,CYP2C19 activ,CYP2C9 activ,CYP2C19 inh,PLK1 inh
NCCCCCc1nnc(SCC(=O)c2ccc(Cl)cc2)o1,75.1*,-0.7,0.4,0.2,59.1*,-5.9
COc1ccccc1N1CCN(C(=O)CCNS(=O)(=O)c2ccc(Br)s2)CC1,80.0*,7.4,0.5,0.2,47.2,-6.2
CC(=O)Nc1ccccc1-c1nc2ccccc2nc1OCC(=O)c1ccc(Br)cc1,58.2*,-2.7,0.9,0.4,10.4,5.0
Cc1c(C(=O)O)[nH]c2c1C(=O)CC(c1ccccc1)C2 (stereo not given),-7.6,-4.0,1.2,1.1,-16.2,-2.0
CCOC(=O)COn1c(SCC(=O)OCC)nc2ccccc2c1=O,19.2,-23.9,0.5,0.8,53.4*,-5.2
CCOC(=O)CSc1nc2c(c(=O)n(C)c(=O)n2C)n1CCCc1ccccc1,72.6*,12.2,0.4,0.3,57.1*,-8.9
CCN(CC)CCN1C(=O)c2ccccc2NC1c1cccc(F)c1 (stereo not given),-15.4,2.3,1,1.2,0.4,-9.6
COc1ccc2[nH]c3nc(SCc4nnc(-c5ccc(C)cc5)o4)nnc3c2c1,71.7*,12.8,0.5,0.3,51.5*,-2.4
O=C(Nc1ccccc1-c1nc2ccccc2s1)c1cccnc1Cl,11.9,31.0,1,0.9,0.7,-22.5
CCCN1C(=O)c2ccc(C(=O)Nc3nccs3)cc2C1=O,9.8,0.7,0.9,0.9,8.5,-13.9
Cn1c(C(=O)N2CCN(C3CCCCC3)CC2)cc2c(=O)n(C)c3ccccc3c21,13.3,-28.9,1.1,0.9,-5.5,-18.1
O=C1/C(=C/c2ccncc2)SC(=S)N1C1CCS(=O)(=O)C1 (stereo not given),41.6,-17.9,0.2,0.6,75.3*,7.2
O=S(=O)(c1cnc[nH]1)N1CCc2ccccc21,99.9*,·,0,0,98.5*,·
c1ccc(CSc2nnc(-c3sccc3-n3cccc3)o2)cc1,-9.4,-10.6,0.6,1.1,38.1,-6.6
Fc1ccc(Cn2nnnc2C(c2ccc(Cl)cc2)N2CCSCC2)cc1 (stereo not given),69.4*,3.9,0.1,0.3,94.2*,-11.3
Cc1ccccc1-c1nc(CN2CCC(C(=O)NCc3cccs3)CC2)c(C)o1,42.0,-31.2,0.7,0.6,30.7,-1.2
COc1ccc(CCN2C(=S)NC3CC2(C)Oc2ccc([N+](=O)[O-])cc23)cc1OC (stereo not given),71.8*,-15.6,1,0.3,0.1,-6.9
O=C(CSc1nnc(CNc2cccc(C(F)(F)F)c2)n1Cc1ccco1)NCc1ccco1,·,3.9,·,·,·,1.5
CCNc1ccc(C(=O)OCC)cc1NC(=O)c1cccc(S(=O)(=O)N2CCOCC2)c1,57.5*,16.7,0.6,0.4,44.8,-6.7
COc1ccc2[nH]c(=O)c(C(c3nnnn3C3CCCC3)N3CCN(Cc4ccc5c(c4)OCO5)CC3)cc2c1 (stereo not given),83.8*,-5.5,1.1,0.2,-7.9,5.0
COC(=O)c1ccc(CSc2ccc3nnc(-c4ccccn4)n3n2)o1,21.0,-15.7,0.8,0.8,20.2,3.2
CC(C)(C)n1nnnc1C(c1cccs1)N1CCN(Cc2ccccc2)CC1 (stereo not given),-4.5,-15.9,1.1,1,-5.0,-2.4
CCCOc1ccc(C(=O)N2CCCC2)cc1OC,-13.9,-2.5,0.8,1.1,23.1,-18.2
CCOc1ccc2cc(C#N)c(SCC(=O)N3CCCC3)nc2c1,·,8.4,·,·,·,-6.9
CCNc1c2c3c(cccc3n(C)c1=O)C(=O)c1ccccc1-2,53.2*,-105.6,0.8,0.5,18.5,-100.7
SMILES,CYP2C9 inh,Plk1 PBD FP,CYP2C19 activ,CYP2C9 activ,CYP2C19 inh,PLK1 inh
Cc1ccc(-c2c(C)sc(=NC(=O)c3ccco3)n2C)cc1,76.6*,-9.6,0.8,0.2,21.2,-10.5
CCCCCCCCn1c(N2CCN(c3cccc(Cl)c3)CC2)nc2c1c(=O)[nH]c(=O)n2C,51.8*,-15.0,0.9,0.5,14.7,-6.4
Cc1ccc(-c2nnc(N3CCN(C(=O)CN4C(=O)c5ccccc5C4=O)CC3)c3ccccc23)cc1,·,35.7,·,·,·,-3.5
COc1ccc(S(=O)(=O)N(CCc2ccccc2)CC(=O)N2CCOCC2)cc1,6.8,29.0,0.8,0.9,24.6,-14.5
Cc1cc(C(=O)Nc2sc(C)c(-c3ccc(F)cc3)c2C(N)=O)no1,16.9,-11.7,1,0.8,-2.1,-4.5
COc1ccc(-c2noc(CCCOc3ccccc3)n2)cc1OC,78.8*,6.3,0.1,0.2,90.4*,-19.8
CCCn1c(=O)c2ccccc2n2c(SCCOc3ccc(OC)cc3)nnc12,43.0,·,0.6,0.6,38.6,·
CC1CCCN(CC(=O)Nc2ccc(S(=O)(=O)N3CCCCC3)cc2)C1 (stereo not given),·,15.3,·,·,·,-9.2
Cc1cc(C(=O)CSc2nnc(C3COc4ccccc4O3)n2C)c(C)n1-c1ccc(F)cc1 (stereo not given),50.5*,16.4,0.5,0.5,48.8,-0.1
COc1ccc(CNc2nc3ccccc3n2CCN2CCCCC2)c(OC)c1,7.6,-7.9,0.9,0.9,10.5,-10.0
CCOC(=O)N1CCN(C(=O)CN(c2cc(Cl)ccc2OC)S(=O)(=O)c2ccccc2)CC1,64.7*,-11.0,0.8,0.4,24.3,-4.3
Cc1cc(C(=O)N2CCN(C/C=C/c3ccccc3)CC2)cs1,61.0*,10.9,0.4,0.4,59.3*,-12.2
O=C(O)c1ccc(C2CCCCC2)cn1,3.7,19.2,0.8,1,16.0,-19.2
N#Cc1c2c(c(N3CCN(c4ccccn4)CC3)n3c1nc1ccccc13)CCC2,54.0*,-18.0,0.4,0.5,58.8*,-12.9
Cc1cc(S(=O)(=O)N(Cc2ccc(C(C)C)cc2)CC2CCCO2)ccc1-n1cnnn1 (stereo not given),52.6*,2.2,0.6,0.5,43.5,-7.0
COCCNC(=O)c1ccc(NS(=O)(=O)c2cc(C)ccc2C)cc1,22.8,-9.3,1,0.8,2.7,-12.6
CCc1ccc2oc(=O)cc(CN3CCOCC3)c2c1,28.9,-16.8,0.4,0.7,64.8*,-7.5
COC(=O)c1ccc2c(c1)N(Cc1nc(-c3cccc(C)c3)oc1C)C(=O)C1CCCN21 (stereo not given),36.9,-30.5,0.6,0.6,43.8,11.0
COC(=O)C(Cc1cnc(Cl)s1)(C(=O)OC)c1ccc(C(F)(F)F)cc1[N+](=O)[O-],50.6*,14.6,0.1,0.5,87.0*,-9.1
COc1ccc(Sc2nc3ccccc3n3c(C(F)(F)F)nnc23)cc1,-14.8,0.3,0.9,1.1,7.9,-3.3
O=C(CC1CCCCC1)OCn1nnc2ccccc2c1=O,37.8,13.4,0.3,0.6,69.3*,-28.5
COc1ccc(Oc2nc(C)cc(C)c2C#N)cc1,30.4,-2.3,0.7,0.7,29.9,-9.4
Cc1nn(-c2ccccc2)c(C)c1C(=O)OCC(=O)N1c2ccccc2NC(=O)C1(C)C,45.8,-6.3,0.7,0.5,25.2,-8.0

# High-throughput results deposited in PubChem by several laboratories.
